Compounds without any hit were thinned out: in the full panel of roughly 83,000, 20% have a hit.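 Testing used 96-well plates and a 48-hour single-concentration exposure. Example: -40 means 40% of the starting cells died.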 Activity calls are given as the source filed them. The calls were made as follows: active = growth percent below 10; inactive = the rest.
Key:
Experiment in all cases: NCI-60 one-dose screen, 48 h (100 = growth as untreated, 0 = no growth, -100 = all killed)
Settings in all cases: 10 µM unless noted
SR leukemia = tested on: SR leukemia
RPMI-8226 leukemia = tested on: RPMI-8226 leukemia
OVCAR-8 ovarian = tested on: OVCAR-8 ovarian
OVCAR-5 ovarian = tested on: OVCAR-5 ovarian
OVCAR-4 ovarian = tested on: OVCAR-4 ovarian
SK-OV-3 ovarian = tested on: SK-OV-3 ovarian
IGROV1 ovarian = tested on: IGROV1 ovarian
OVCAR-3 ovarian = tested on: OVCAR-3 ovarian
NCI/ADR-RES ovarian = tested on: NCI/ADR-RES ovarian
T-47D breast = tested on: T-47D breast
BT-549 breast = tested on: BT-549 breast
MDA-MB-435 melanoma = tested on: MDA-MB-435 melanoma
MCF7 breast = tested on: MCF7 breast
HCT-116 colon = tested on: HCT-116 colon
HCC-2998 colon = tested on: HCC-2998 colon
KM12 colon = tested on: KM12 colon
HS 578T breast = tested on: HS 578T breast
SW-620 colon = tested on: SW-620 colon

Measured: growth

CC(=O)Oc1ccc(Cl)cc1CN(C(C)=O)C1CCCCC1
inactive: SR leukemia 92.9% | RPMI-8226 leukemia 84% | OVCAR-8 ovarian 97.1% | OVCAR-5 ovarian 103% | OVCAR-4 ovarian 119% | SK-OV-3 ovarian 99.7% | IGROV1 ovarian 98.2% | OVCAR-3 ovarian 114% | NCI/ADR-RES ovarian 110% | T-47D breast 104% | BT-549 breast 107% | MDA-MB-435 melanoma 115% | MCF7 breast 97.6% | HCT-116 colon 102% | HCC-2998 colon 99.4% | KM12 colon 112%

Cc1nn(-c2ccc(F)cc2)c2ncnc(Nc3ccc(NC(=O)Nc4ccc(Cl)c(C(F)(F)F)c4)cc3)c12
active: T-47D breast 2.53%
inactive: SR leukemia 46.1% | RPMI-8226 leukemia 19.3% | OVCAR-8 ovarian 35.4% | OVCAR-5 ovarian 70.8% | OVCAR-4 ovarian 23.8% | SK-OV-3 ovarian 65.7% | IGROV1 ovarian 31% | HS 578T breast 31.3% | NCI/ADR-RES ovarian 38.2% | BT-549 breast 57.9% | MDA-MB-435 melanoma 40.1% | SW-620 colon 19.9% | MCF7 breast 12.8% | HCT-116 colon 32.1% | KM12 colon 14.7%

O=C1c2cc3c(cc2-c2c1c1ccc(F)cc1c(=O)n2C[C@H](O)[C@@H](O)[C@H](O)CO)OCO3
active: SR leukemia 0.151% | RPMI-8226 leukemia -0.286% | OVCAR-8 ovarian 0.0181% | OVCAR-5 ovarian -29.8% | SK-OV-3 ovarian -20.8% | HS 578T breast 0.229% | NCI/ADR-RES ovarian 4.78% | T-47D breast -4.06% | BT-549 breast -21.3% | MDA-MB-435 melanoma -76.2% | SW-620 colon 7.68% | MCF7 breast 4.18% | HCT-116 colon 9.8% | HCC-2998 colon -8.31% | KM12 colon 7.39%
inactive: OVCAR-4 ovarian 15.4% | IGROV1 ovarian 17.7%

O=c1nc2oc3ccc4ccccc4c3cc-2s1
inactive: SR leukemia 24.3% | RPMI-8226 leukemia 14.7% | OVCAR-8 ovarian 29.8% | OVCAR-5 ovarian 53.3% | OVCAR-4 ovarian 62.5% | SK-OV-3 ovarian 28.5% | IGROV1 ovarian 37.2% | NCI/ADR-RES ovarian 91.1% | T-47D breast 12.6% | BT-549 breast 49% | SW-620 colon 20.8% | MCF7 breast 19.3% | HCT-116 colon 21.1% | HCC-2998 colon 51.4% | KM12 colon 19.5%
active: HS 578T breast 3.65% | MDA-MB-435 melanoma -58.5%

CCOC(=O)c1c(C(=O)OCC)c2cc(-c3ccn4c(C(=O)c5ccccc5)c(C(=O)OCC)c(C(=O)OCC)c4c3)ccn2c1C(=O)c1ccccc1
inactive: SR leukemia 90.4% | RPMI-8226 leukemia 50.6% | OVCAR-8 ovarian 71.8% | OVCAR-5 ovarian 130% | OVCAR-4 ovarian 89.2% | SK-OV-3 ovarian 109% | IGROV1 ovarian 82.3% | OVCAR-3 ovarian 95% | NCI/ADR-RES ovarian 89.5% | T-47D breast 82.5% | BT-549 breast 93.4% | MDA-MB-435 melanoma 99.9% | MCF7 breast 92.9% | HCT-116 colon 103% | HCC-2998 colon 95.2% | KM12 colon 87.7%

COc1cc(C(=O)Oc2ccccc2OC(=O)c2cc(OC)c(OC)c(OC)c2)cc(OC)c1OC
inactive: SR leukemia 103% | RPMI-8226 leukemia 76.2% | OVCAR-8 ovarian 92.1% | OVCAR-5 ovarian 97.4% | OVCAR-4 ovarian 105% | SK-OV-3 ovarian 84.9% | IGROV1 ovarian 101% | OVCAR-3 ovarian 97.7% | NCI/ADR-RES ovarian 95.7% | T-47D breast 102% | BT-549 breast 94% | MDA-MB-435 melanoma 103% | SW-620 colon 109% | MCF7 breast 97.2% | HCT-116 colon 104% | KM12 colon 90.8%

C=CC(COC(c1ccccc1)(c1ccccc1)c1ccccc1)N(CC)CC (centres undefined)
inactive: SR leukemia 44.7% | RPMI-8226 leukemia 10.6% | OVCAR-8 ovarian 77% | OVCAR-5 ovarian 66.1% | OVCAR-4 ovarian 67.9% | SK-OV-3 ovarian 75.5% | IGROV1 ovarian 62% | HS 578T breast 85.7% | NCI/ADR-RES ovarian 62.4% | T-47D breast 54.8% | BT-549 breast 81.5% | MDA-MB-435 melanoma 61.2% | SW-620 colon 51.3% | MCF7 breast 33.4% | HCT-116 colon 35.9% | HCC-2998 colon 63% | KM12 colon 54.6%

O=C1/C(=C/c2ccc(OCCCOc3ccc(Cl)cc3)cc2)N=C2SCCCN12
inactive: SR leukemia 67.5% | RPMI-8226 leukemia 45.6% | OVCAR-8 ovarian 65.9% | OVCAR-5 ovarian 102% | OVCAR-4 ovarian 49.2% | SK-OV-3 ovarian 105% | IGROV1 ovarian 97.8% | HS 578T breast 107% | NCI/ADR-RES ovarian 67.4% | T-47D breast 50.5% | BT-549 breast 72.1% | MDA-MB-435 melanoma 93.2% | SW-620 colon 102% | MCF7 breast 69.5% | HCT-116 colon 45.8% | KM12 colon 70.8%

Clc1ccc2c(NCCCCNc3nc(N4CCCCC4)nc4ccccc34)ccnc2c1
active: SR leukemia -35.7% | RPMI-8226 leukemia -45.9% | HS 578T breast -19.9% | T-47D breast -46.7% | MDA-MB-435 melanoma -81.9% | SW-620 colon -1.17% | HCT-116 colon -17.7% | HCC-2998 colon -16.5%
inactive: OVCAR-8 ovarian 11.7% | OVCAR-5 ovarian 17.1% | OVCAR-4 ovarian 29.8% | SK-OV-3 ovarian 50.8% | IGROV1 ovarian 20.8% | NCI/ADR-RES ovarian 19.3% | BT-549 breast 37% | MCF7 breast 15.8% | KM12 colon 19.6%

CCCCCCN(CCCCCC)C(=N)c1ccnc2ccccc12
active: HCC-2998 colon -59.9%
inactive: SR leukemia 35.4% | RPMI-8226 leukemia 50.2% | OVCAR-8 ovarian 71.7% | OVCAR-5 ovarian 77.4% | OVCAR-4 ovarian 67.6% | SK-OV-3 ovarian 92.4% | IGROV1 ovarian 65.9% | OVCAR-3 ovarian 69.3% | NCI/ADR-RES ovarian 65.1% | T-47D breast 88.1% | BT-549 breast 73.8% | MDA-MB-435 melanoma 61.8% | SW-620 colon 59.8% | HCT-116 colon 31.2% | KM12 colon 71.1%

COc1cc2c(cc1-c1c(C)noc1C)ncc1nc(C3CCOCC3)n([C@H](C)COC(F)F)c12
inactive: SR leukemia 28.3% | RPMI-8226 leukemia 18% | OVCAR-8 ovarian 42.6% | OVCAR-5 ovarian 68.4% | OVCAR-4 ovarian 47.9% | IGROV1 ovarian 58.8% | HS 578T breast 16.8% | NCI/ADR-RES ovarian 38.4% | T-47D breast 46% | BT-549 breast 68.8% | MDA-MB-435 melanoma 40.6% | SW-620 colon 59% | MCF7 breast 19.2% | HCT-116 colon 40.4% | HCC-2998 colon 47.7% | KM12 colon 47%
active: SK-OV-3 ovarian 1.35%

CCOc1ccc(C(C)=O)cc1NC(=O)c1cccc(-c2nnn(CC)n2)c1
active: OVCAR-3 ovarian 7.08% | MDA-MB-435 melanoma -47.6%
inactive: SR leukemia 10.2% | RPMI-8226 leukemia 22.4% | OVCAR-8 ovarian 34.2% | OVCAR-5 ovarian 66.5% | OVCAR-4 ovarian 48% | SK-OV-3 ovarian 23.8% | IGROV1 ovarian 52.3% | NCI/ADR-RES ovarian 25.2% | T-47D breast 29.6% | BT-549 breast 58.5% | SW-620 colon 31.2% | MCF7 breast 32.5% | KM12 colon 23.8%

FC(F)(F)Oc1ccc2nc3nc4ccc[nH]c4cc3c2c1
inactive: SR leukemia 43.9% | RPMI-8226 leukemia 71.7% | OVCAR-8 ovarian 69.9% | OVCAR-5 ovarian 115% | OVCAR-4 ovarian 31.5% | SK-OV-3 ovarian 63.8% | IGROV1 ovarian 74.6% | OVCAR-3 ovarian 98.2% | NCI/ADR-RES ovarian 85.8% | T-47D breast 41.3% | BT-549 breast 84.4% | MDA-MB-435 melanoma 89.2% | SW-620 colon 86.8% | MCF7 breast 16.8% | HCT-116 colon 81.4% | HCC-2998 colon 96.8% | KM12 colon 72.8%

Cc1ccc(/C=C2\SC(=S)N(CC(=O)NCCCN3CCOCC3)C2=O)cc1
inactive: SR leukemia 97.2% | RPMI-8226 leukemia 95.9% | OVCAR-8 ovarian 96.4% | OVCAR-5 ovarian 101% | OVCAR-4 ovarian 91.3% | SK-OV-3 ovarian 82.7% | IGROV1 ovarian 107% | OVCAR-3 ovarian 102% | NCI/ADR-RES ovarian 96.5% | T-47D breast 90.4% | BT-549 breast 102% | MDA-MB-435 melanoma 99.4% | SW-620 colon 103% | MCF7 breast 91.5% | HCT-116 colon 100% | KM12 colon 105%

COc1ccc2cc(-c3nn(-c4ccc(C(=O)O)cc4)cc3CO)ccc2c1
inactive: SR leukemia 90.8% | RPMI-8226 leukemia 95.1% | OVCAR-8 ovarian 101% | OVCAR-5 ovarian 100% | OVCAR-4 ovarian 106% | SK-OV-3 ovarian 107% | IGROV1 ovarian 99.2% | OVCAR-3 ovarian 93.5% | NCI/ADR-RES ovarian 99.8% | T-47D breast 98.5% | BT-549 breast 93.5% | MDA-MB-435 melanoma 98.6% | SW-620 colon 107% | MCF7 breast 91% | HCT-116 colon 91% | HCC-2998 colon 100% | KM12 colon 101%

COc1ccc(/C=C/c2nc3ccccc3nc2/C=C/c2ccc(OC)cc2)cc1
inactive: SR leukemia 83.8% | RPMI-8226 leukemia 98.5% | OVCAR-8 ovarian 99.5% | OVCAR-5 ovarian 99.8% | OVCAR-4 ovarian 88.7% | SK-OV-3 ovarian 102% | IGROV1 ovarian 110% | OVCAR-3 ovarian 104% | NCI/ADR-RES ovarian 99.5% | T-47D breast 78.1% | BT-549 breast 104% | MDA-MB-435 melanoma 88.4% | SW-620 colon 92.6% | MCF7 breast 80.9% | HCC-2998 colon 104% | KM12 colon 99.6%

O=C1OCC2=C1C(c1ccncc1)c1cc3c(cc1N2CCO)OCO3 (centres undefined)
inactive: SR leukemia 122% | RPMI-8226 leukemia 103% | OVCAR-8 ovarian 98.8% | OVCAR-5 ovarian 100% | OVCAR-4 ovarian 100% | SK-OV-3 ovarian 87.3% | IGROV1 ovarian 101% | OVCAR-3 ovarian 105% | NCI/ADR-RES ovarian 104% | T-47D breast 91.1% | BT-549 breast 112% | MDA-MB-435 melanoma 96.7% | SW-620 colon 93.4% | MCF7 breast 96.3% | HCT-116 colon 107% | HCC-2998 colon 103% | KM12 colon 97.8%
